Data taken from the antibiotic and cytotoxicity screens of Wong et al. (2023).
Among all 39,000 compounds or so, about 1,500 (3.8%) were called active. Only a selection was taken, and actives are over-represented in it overall.

Test system: HSkMC (human skeletal muscle cells)
Experiment: cytotoxicity call (relative viability < 0.9)
Conditions: 10 µM

| Structure (SMILES) | cytotoxicity call |
| --- | --- |
| C[C@@H]1CN([C@@H](C)CO)C(=O)Cc2cc(NC(=O)Nc3ccc(C(F)(F)F)cc3)ccc2O[C@@H]1CN(C)C(=O)Nc1ccc(C(F)(F)F)cc1 | active |
| COc1ccc([Si](C)(C)[C@@H]2[C@@H](CC(=O)N3Cc4ccccc4C[C@H]3CO)O[C@]3(C(=O)N(Cc4ccc(N5CCC5=O)cc4)c4ccccc43)[C@H]2C)cc1 | inactive |
| C[C@H]1CN([C@@H](C)CO)C(=O)c2cc(Br)cnc2O[C@@H]1CN(C)S(C)(=O)=O | inactive |
| C[C@H]1O[C@@H](OC[C@H]2O[C@@H](O[C@H]3CC[C@]4(C)[C@H]5CCC6=C(CC[C@@]7(C(=O)O[C@@H]8O[C@H](CO)[C@@H](O)[C@H](O)[C@H]8O[C@@H]8O[C@H](CO)[C@@H](O)[C@H](O)[C@H]8O)CCC(C)(C)C[C@@H]67)[C@]5(C)CC[C@H]4C3(C)C)[C@H](O)[C@@H](O)[C@@H]2O)[C@H](O)[C@@H](O)[C@@H]1O | inactive |
| C[C@@H]1CCCCO[C@@H](CN(C)CC2CCCCC2)[C@H](C)CN([C@@H](C)CO)C(=O)c2cc(NC(=O)Nc3cccc4ccccc34)ccc2O1 | inactive |
| O=c1[nH]c(=O)n([C@H]2C[C@H](O)[C@@H](CO)O2)cc1C(F)(F)F | inactive |
| C[C@@H]1CN([C@@H](C)CO)C(=O)Cc2cc(NC(=O)Nc3ccc(F)cc3)ccc2O[C@@H]1CN(C)C(=O)Nc1cccc2ccccc12 | inactive |
| Nc1ccccc1C(=O)C[C@H](N)C(=O)O | inactive |
| C[C@@H]1CN([C@H](C)CO)C(=O)c2cccc(NS(=O)(=O)c3cccs3)c2O[C@H]1CN(C)C(=O)Nc1cccc2ccccc12 | active |
| C[C@@H]1CN([C@@H](C)CO)S(=O)(=O)c2ccc(C#Cc3ccc(F)cc3)cc2O[C@@H]1CN(C)S(C)(=O)=O | inactive |
| C[C@H]1CN([C@@H](C)CO)C(=O)Cc2cc(NC(=O)Nc3ccccc3)ccc2O[C@H]1CN(C)Cc1ccc(C(F)(F)F)cc1 | active |
| C[C@@H]1CN([C@@H](C)CO)C(=O)c2cc(NS(=O)(=O)c3ccc(Cl)cc3)ccc2O[C@H]1CN(C)Cc1ccc(Cl)c(Cl)c1 | active |
| CN(C)Cc1cn(CC[C@H]2CC[C@H](N)[C@@H](CO)O2)nn1 | inactive |
| CC(=O)N(C)C[C@H]1Oc2cc(C#CCN(C)C)ccc2S(=O)(=O)N([C@H](C)CO)C[C@H]1C | inactive |
| CC(C)[Si]1(C(C)C)OCc2cc(-c3ccc(-c4ccc(Cl)c(Cl)c4)o3)nc(-c3ccccc3)c21 | inactive |
| O=C(C[C@@H]1C=C[C@@H](NC(=O)CN2CCOCC2)[C@@H](CO)O1)NCc1cccc(F)c1 | inactive |
| C[C@H]1CN([C@@H](C)CO)C(=O)c2cc(NC(=O)C3CCCCC3)ccc2O[C@H]1CN(C)Cc1ccc(-c2ccccc2)cc1 | inactive |
| C[C@@H]1CN([C@H](C)CO)C(=O)c2cc(NS(=O)(=O)c3ccc(F)cc3)ccc2O[C@@H](C)CCCCO[C@H]1CN(C)Cc1ccc(Cl)c(Cl)c1 | inactive |
| C[C@H]1CN([C@@H](C)CO)C(=O)c2cc(NC(=O)Nc3ccc4c(c3)OCO4)ccc2O[C@@H]1CN(C)C(=O)Nc1ccc(C(F)(F)F)cc1 | inactive |
| C[C@@H]1CCCCO[C@@H](CN(C)Cc2ccc(C(F)(F)F)cc2)[C@@H](C)CN([C@@H](C)CO)C(=O)c2cc(NC(=O)Nc3ccccc3)ccc2O1 | inactive |
| C[C@@H]1CCCCO[C@@H](CN(C)C(=O)CCCN(C)C)[C@@H](C)CN([C@H](C)CO)C(=O)c2cc(NC(=O)Nc3ccc(C(F)(F)F)cc3)ccc2O1 | inactive |

| Structure (SMILES) | cytotoxicity call |
| --- | --- |
| Cc1ccc(S(=O)(=O)Nc2ccc3c(c2)C(=O)N([C@@H](C)CO)C[C@H](C)[C@@H](CN(C)C(=O)Nc2ccc(F)cc2)OCCCC[C@H](C)O3)cc1 | inactive |
| C[C@@H]1CN([C@H](C)CO)C(=O)c2c(c3ccccc3n2C)-c2ccccc2CO[C@H]1CN(C)Cc1ccc(C(F)(F)F)cc1 | active |
| CN1CCN(C(=O)C[C@@H]2CC[C@H](NC(=O)Cc3ccccn3)[C@@H](CO)O2)CC1 | inactive |
| COCC#Cc1cnc2c(c1)C(=O)N([C@@H](C)CO)C[C@@H](C)[C@H](CN(C)C(C)=O)O2 | inactive |
| C=CCC[C@@H](Cc1ccc(F)cc1)C(=O)OC[C@@H](NC(=O)[C@H](CC=C)CC(=O)N(CCO)Cc1ccccc1)c1ccccc1 | inactive |
| CN1CCN(C(=O)[C@H]2[C@H](CO)[C@H]3Cn4c(ccc(C5=CCCC5)c4=O)[C@@H]2N3S(C)(=O)=O)CC1 | inactive |
| CC(C)NC(=O)N(C)C[C@H]1OCc2cn(nn2)CCCC(=O)N([C@H](C)CO)C[C@H]1C | inactive |
| Cc1noc(C)c1S(=O)(=O)Nc1ccc2c(c1)C(=O)N([C@@H](C)CO)C[C@@H](C)[C@@H](CN(C)C(=O)Nc1ccc(C(F)(F)F)cc1)OCCCC[C@@H](C)O2 | inactive |
| O=C(C[C@@H]1CC[C@@H]2[C@H](COC[C@H](O)CN2C(=O)Nc2ccc(F)cc2)O1)NCCCN1CCOCC1 | inactive |
| C[C@@H]1CN([C@H](C)CO)S(=O)(=O)c2ccc(C#CC3CC3)cc2O[C@H]1CN(C)Cc1ccc(F)cc1 | active |
| C[C@@H]1CCCCO[C@@H](CN(C)C(=O)Nc2ccc(C(F)(F)F)cc2)[C@H](C)CN([C@H](C)CO)C(=O)c2cc(NS(=O)(=O)c3ccc(F)cc3)ccc2O1 | inactive |
| CCCCCCc1nc(-c2ccc(-c3ccc(Cl)c(Cl)c3)o2)cc2c1[Si](C(C)C)(C(C)C)OC2 | active |
| COc1ccc(S(=O)(=O)N(C)C[C@@H]2Oc3c(NC(=O)c4ccncc4)cccc3C(=O)N([C@H](C)CO)C[C@@H]2C)cc1 | inactive |
| C[C@H](CO)N1C[C@H](C)[C@@H](CN(C)Cc2ccc(C(F)(F)F)cc2)Oc2ccc(NC(=O)Nc3ccc4c(c3)OCO4)cc2C1=O | inactive |
| O=c1n(-c2ccc(F)cc2)nc2n1CCCN2 | inactive |
| C[C@@H]1CCCCO[C@H](CN(C)C(=O)c2ccccc2)[C@H](C)CN([C@@H](C)CO)C(=O)c2cc(NC(=O)Cc3ccccc3)ccc2O1 | inactive |
| C[C@@H]1CN([C@H](C)CO)C(=O)c2cc(NS(=O)(=O)c3ccccc3)ccc2O[C@@H](C)CCCCO[C@H]1CN(C)S(=O)(=O)c1ccc(Cl)cc1 | active |
| COCC(=O)N(C)C[C@@H]1Oc2cc(C#Cc3ccccc3)ccc2S(=O)(=O)N([C@H](C)CO)C[C@H]1C | inactive |
| C[C@@H]1CCCCO[C@@H](CN(C)CC2CCCCC2)[C@H](C)CN([C@H](C)CO)C(=O)c2cc(NC(=O)Nc3cccc4ccccc34)ccc2O1 | active |
| Cn1c(-c2ccccc2)c[nH]c1=S | inactive |
| C[C@H]1CCCCO[C@@H](CN(C)C(=O)Nc2cccc3ccccc23)[C@@H](C)CN([C@@H](C)CO)C(=O)c2cc(NS(=O)(=O)c3cccs3)ccc2O1 | inactive |

| Structure (SMILES) | cytotoxicity call |
| --- | --- |
| C[C@@H]1CCCCO[C@@H](CN(C)Cc2ccc(C(F)(F)F)cc2)[C@@H](C)CN([C@@H](C)CO)C(=O)c2cc(NC(=O)Nc3ccc(C(F)(F)F)cc3)ccc2O1 | active |
| C[C@@H]1CCCCO[C@@H](CN(C)Cc2ccncc2)[C@H](C)CN([C@@H](C)CO)C(=O)c2cc(NC(=O)CCC(F)(F)F)ccc2O1 | inactive |
| C[C@H](CO)N1C[C@H](C)[C@@H](CN(C)C(=O)NC2CCCCC2)Oc2c(NC(=O)C3CC3)cccc2C1=O | inactive |
| CC(C)(C)S(=O)N1Cc2cc(C(=O)N[C@@H]3CCN(Cc4ccccc4)C3)nc(-c3cccc(C#CCC4CCCC4)c3)c2[C@@H]1CCO (some centres not stated) | inactive |
| C[C@@H]1CCCCO[C@@H](CN(C)Cc2ccc(C(F)(F)F)cc2)[C@H](C)CN([C@@H](C)CO)C(=O)c2cc(NS(=O)(=O)c3ccc(Cl)cc3)ccc2O1 | active |
| C[C@@H]1CN([C@@H](C)CO)C(=O)Cc2cc(NC(=O)CCC(F)(F)F)ccc2O[C@@H]1CN(C)S(=O)(=O)c1ccccc1 | inactive |
| C[C@@H]1CN([C@@H](C)CO)C(=O)c2cc(NC(=O)Nc3cccc4ccccc34)ccc2O[C@@H](C)CCCCO[C@H]1CN(C)Cc1ccccc1 | inactive |
| COc1ccc(S(=O)(=O)Nc2ccc3c(c2)C(=O)N([C@@H](C)CO)C[C@H](C)[C@@H](CN(C)C(=O)c2ccccc2)OCCCC[C@H](C)O3)cc1 | inactive |
| C[C@@H]1CN([C@H](C)CO)C(=O)Cc2cc(NC(=O)CCCCCC(=O)Nc3ccccc3N)ccc2O[C@@H]1CN(C)CC1CCCCC1 | active |
| C/C1=C2/[N]([Co+][OH])[C@H]([C@H](CC(N)=O)[C@@]2(C)CCC(=O)NC[C@@H](C)OP(=O)(O)O[C@H]2[C@@H](O)[C@@H](n3cnc4cc(C)c(C)cc43)O[C@@H]2CO)[C@]2(C)N=C(/C(C)=C3N=C(/C=C4N=C1[C@@H](CCC(N)=O)C/4(C)C)[C@@H](CCC(N)=O)[C@]\3(C)CC(N)=O)[C@@H](CCC(N)=O)[C@]2(C)CC(N)=O | active |
| C[C@@H]1CN([C@H](C)CO)C(=O)c2cc(C#Cc3cccc(F)c3)cnc2O[C@H]1CN(C)CC1CCOCC1 | inactive |
| C[C@H]1CN([C@@H](C)CO)C(=O)c2c(c3ccccc3n2C)-c2ccccc2CO[C@@H]1CN(C)Cc1ccccc1C(F)(F)F | active |
| CN(Cc1ccccn1)C(=O)[C@@]12COC[C@@H]1CN(S(C)(=O)=O)C2 | inactive |
| CNC(=O)C[C@H]1CC[C@@H]2[C@H](COC[C@H](O)CN2C(=O)c2ccccn2)O1 | inactive |
| C[C@@H]1O[C@@H](O[C@H]2[C@H](OC(=O)[C@]34CCC(C)(C)C[C@H]3C3=CC[C@H]5[C@@]6(C)CC[C@H](O[C@@H]7O[C@H](CO)[C@@H](O)[C@H](O)[C@H]7O)C(C)(C)[C@@H]6CC[C@@]5(C)[C@]3(C)C[C@H]4O)OC[C@H](O)[C@@H]2O)[C@H](O)[C@H](O[C@@H]2OC[C@H](O)[C@H](O)[C@H]2O)[C@H]1O[C@@H]1OC[C@@H](O)[C@H](O[C@@H]2OC[C@H](O)[C@H](O)[C@H]2O)[C@H]1O | inactive |
| C[C@H](CO)N1C[C@H](C)[C@@H](CN(C)C(=O)Nc2ccc(C(F)(F)F)cc2)Oc2c(NS(C)(=O)=O)cccc2C1=O | inactive |
| C[C@H]1CN([C@@H](C)CO)C(=O)c2cc(NS(=O)(=O)c3ccccc3)ccc2O[C@H]1CN(C)Cc1ccc(-c2ccccc2)cc1 | inactive |
| COc1ccc(-c2cnc3c(c2)C(=O)N([C@H](C)CO)C[C@@H](C)[C@H](CN(C)C(=O)Cc2cccnc2)O3)cc1 | inactive |
| Cc1ccc(-c2ccc3c(c2)O[C@@H](CN(C)C(=O)Nc2ccc(C(F)(F)F)cc2)[C@H](C)CN([C@H](C)CO)S3(=O)=O)cc1 | active |
| C[C@@H]1CN([C@@H](C)CO)C(=O)c2cc(NC(=O)C3CC3)ccc2O[C@@H]1CN(C)S(=O)(=O)c1ccc(F)cc1 | inactive |
